About 2,000 (36%) of roughly 5,500 compounds were called active. Inconclusive results (about 18%) are left out. No stated cut-off is given here; in the data, active means normalized growth mostly below about 0.91 (no sharp cut-off); inconclusive means no clear call, values can overlap the other calls; inactive means mostly above about 0.92. This is one part of the list.
Assay: chemical genetic growth profiling, strain panel (AID 1159580);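 further: tested at 20 µM; growth read once vehicle control cultures reached saturation at 30 °C; 1 = growth at the plate median or of vehicle wells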
Settings: S. cerevisiae deletion strains, growth OD

Measured: normalized growth

COc1ccc(-c2coc3cc(O)ccc3c2=O)c(OC)c1O
inactive: locus YAL013W, strain DEP1, stronger effect = lower value 0.991 | locus YAL021C, strain ccr4, stronger effect = lower value 0.979 | locus YAL026C, strain drs2, stronger effect = lower value 0.979 | locus YAL030W, strain snc1, stronger effect = lower value 0.947 | locus YBL061C, strain skt5, stronger effect = lower value 0.973 | locus YBR009C, strain hhf1, stronger effect = lower value 0.966 | locus YBR021W, strain FUR4, stronger effect = lower value 1.12 | locus YBR023C, strain chs3, stronger effect = lower value 0.98 | locus YBR171W, strain sec66, stronger effect = lower value 0.983 | locus YBR229C, strain ROT2, stronger effect = lower value 0.949 | locus YBR231C, strain swc5, stronger effect = lower value 0.989 | locus YBR279W, strain paf1, stronger effect = lower value 0.983 | locus YCL011C, strain gbp2, stronger effect = lower value 0.977 | locus YCL016C, strain dcc1, stronger effect = lower value 0.978 | locus YCL029C, strain bik1, stronger effect = lower value 0.972 | locus YCL061C, strain MRC1, stronger effect = lower value 0.991 | locus YCL069W, strain vba3, stronger effect = lower value 0.981 | locus YCR088W, strain abp1, stronger effect = lower value 0.983 | locus YDL005C, strain med2, stronger effect = lower value 0.977 | locus YDL035C, strain GPR1, stronger effect = lower value 1 | locus YDL040C, strain nat1, stronger effect = lower value 0.987 | locus YDL074C, strain BRE1, stronger effect = lower value 1.03 | locus YDL101C, strain DUN1, stronger effect = lower value 0.97 | locus YDL185W, strain tfp1, stronger effect = lower value 0.968 | locus YDL192W, strain arf1, stronger effect = lower value 0.984 | locus YDR001C, strain nth1, stronger effect = lower value 0.983 | locus YDR069C, strain doa4, stronger effect = lower value 0.947 | locus YDR101C, strain arx1, stronger effect = lower value 0.975 | locus YDR137W, strain rgp1, stronger effect = lower value 0.986 | locus YDR159W, strain sac3, stronger effect = lower value 0.953 | locus YDR162C, strain NBP2, stronger effect = lower value 0.966 | locus YDR195W, strain ref2 0.94 | locus YDR297W, strain sur2, stronger effect = lower value 0.979 | locus YDR318W, strain mcm21, stronger effect = lower value 0.99 | locus YDR334W, strain swr1, stronger effect = lower value 0.967 | locus YDR335W, strain msn5, stronger effect = lower value 0.991 | locus YDR388W, stronger effect = lower value 0.988 | locus YDR392W, strain spt3, stronger effect = lower value 0.945 | locus YDR502C, strain sam2, stronger effect = lower value 0.977 | locus YEL003W, strain gim4, stronger effect = lower value 0.976 | locus YEL037C, strain rad23, stronger effect = lower value 0.967 | locus YEL061C, strain CIN8 (second series), stronger effect = lower value 0.967 | locus YEL061C, strain CIN8, stronger effect = lower value 0.985 | locus YER015W, strain faa2, stronger effect = lower value 0.983 | locus YER016W, strain bim1, stronger effect = lower value 0.986 | locus YER110C, stronger effect = lower value 0.962 | locus YER111C, strain swi4, stronger effect = lower value 0.971 | locus YER155C, strain BEM2 (second series), stronger effect = lower value 0.985 | locus YER155C, strain BEM2, stronger effect = lower value 1 | locus YER167W, strain BCK2, stronger effect = lower value 0.983 | locus YFR010W, strain ubp6, stronger effect = lower value 0.968 | locus YGL078C, strain dbp3, stronger effect = lower value 0.986 | locus YGL086W, strain mad1, stronger effect = lower value 0.971 | locus YGL167C, strain pmr1, stronger effect = lower value 0.959 | locus YGL173C, strain kem1, stronger effect = lower value 0.974 | locus YGL227W, strain vid30, stronger effect = lower value 0.957 | locus YGL240W, strain doc1, stronger effect = lower value 0.977 | locus YGL248W, strain PDE1, stronger effect = lower value 0.982 | locus YGL253W, strain hxk2, stronger effect = lower value 0.989 | locus YGR135W, strain pre9, stronger effect = lower value 1.01 | locus YGR252W, strain gcn5, stronger effect = lower value 1.12 | locus YHR013C, strain ard1, stronger effect = lower value 0.933 | locus YHR027C, strain rpn1, stronger effect = lower value 0.989 | locus YHR030C, strain SLT2, stronger effect = lower value 0.99 | locus YHR079C, strain IRE1 (second series), stronger effect = lower value 0.974 | locus YHR094C, strain hxt1, stronger effect = lower value 0.988 | locus YHR129C, strain ARP1, stronger effect = lower value 0.993 | locus YHR142W, strain chs7, stronger effect = lower value 1 | locus YHR200W, strain rpn10, stronger effect = lower value 0.991 | locus YIL066C, strain RNR3, stronger effect = lower value 0.981 | locus YIL073C, strain SPO22, stronger effect = lower value 0.98 | locus YIL125W, strain kgd1, stronger effect = lower value 0.99 | locus YIR030C, strain dcg1, stronger effect = lower value 0.985 | locus YJL092W, strain hpr5, stronger effect = lower value 0.986 | locus YJL095W, strain BCK1 (second series), stronger effect = lower value 0.986 | locus YJL095W, strain BCK1, stronger effect = lower value 0.978 | locus YJL115W, strain asf1, stronger effect = lower value 0.996 | locus YJL129C, strain trk1, stronger effect = lower value 0.966 | locus YJL134W, strain LCB3, stronger effect = lower value 0.983 | locus YJL154C, strain vps35, stronger effect = lower value 0.977 | locus YJL164C, strain tpk1, stronger effect = lower value 0.969 | locus YJL166W, strain qcr8, stronger effect = lower value 0.98 | locus YJL168C, strain set2, stronger effect = lower value 0.993 | locus YJL187C, strain SWE1 (second series), stronger effect = lower value 0.963 | locus YJL187C, strain SWE1, stronger effect = lower value 0.979 | locus YJR043C, strain POL32, stronger effect = lower value 0.985 | locus YKL009W, strain mrt4, stronger effect = lower value 0.965 | locus YKL068W, stronger effect = lower value 0.975 | locus YKL085W, strain MDH1 (second series), stronger effect = lower value 0.976 | locus YKL085W, strain MDH1, stronger effect = lower value 0.976 | locus YKL160W, strain elf1, stronger effect = lower value 0.999 | locus YKR001C, strain vps1, stronger effect = lower value 1 | locus YKR026C, strain gcn3, stronger effect = lower value 0.961 | locus YKR091W, strain srl3, stronger effect = lower value 0.973 | locus YLL001W, strain dnm1, stronger effect = lower value 1 | locus YLL026W, stronger effect = lower value 0.991 | locus YLL041C, strain sdh2, stronger effect = lower value 0.994 | locus YLR027C, strain aat2, stronger effect = lower value 0.976 | locus YLR039C, strain RIC1, stronger effect = lower value 0.97 | locus YLR058C, strain SHM2, stronger effect = lower value 0.972 | locus YLR102C, strain apc9, stronger effect = lower value 0.991 | locus YLR221C, strain rsa3, stronger effect = lower value 0.966 | locus YLR258W, strain gsy2, stronger effect = lower value 0.983 | locus YLR262C, strain YPT6 (second series), stronger effect = lower value 0.977 | locus YLR262C, strain YPT6, stronger effect = lower value 0.907 | locus YLR268W, strain sec22, stronger effect = lower value 0.989 | locus YLR320W, strain mms22, stronger effect = lower value 0.979 | locus YLR330W, strain CHS5, stronger effect = lower value 0.99 | locus YLR342W, strain FKS1 (second series), stronger effect = lower value 0.987 | locus YLR342W, strain FKS1, stronger effect = lower value 0.967 | locus YLR357W, strain rsc2, stronger effect = lower value 0.947 | locus YLR370C, strain arc18, stronger effect = lower value 0.978 | locus YLR371W, strain rom2, stronger effect = lower value 0.983 | locus YLR384C, strain iki3, stronger effect = lower value 0.975 | locus YLR418C, strain cdc73, stronger effect = lower value 1.01 | locus YML016C, strain PPZ1, stronger effect = lower value 0.993 | locus YML032C, strain rad52, stronger effect = lower value 0.983 | locus YML120C, strain ndi1, stronger effect = lower value 0.971 | locus YML124C, strain tub3, stronger effect = lower value 0.991 | locus YMR058W, strain fet3, stronger effect = lower value 0.977 | locus YMR078C, strain ctf18, stronger effect = lower value 0.982 | locus YMR125W, strain sto1, stronger effect = lower value 0.96 | locus YMR129W, stronger effect = lower value 0.981 | locus YMR205C, strain PFK2, stronger effect = lower value 0.953 | locus YMR223W, strain ubp8, stronger effect = lower value 0.981 | locus YMR231W, strain pep5, stronger effect = lower value 0.982 | locus YMR307W, strain GAS1, stronger effect = lower value 1.16 | locus YNL067W, strain RPL9B, stronger effect = lower value 0.972 | locus YNL071W, strain lat1, stronger effect = lower value 0.984 | locus YNL153C, strain GIM3, stronger effect = lower value 0.954 | locus YNL209W, strain ssb2, stronger effect = lower value 0.982 | locus YNL233W, strain BNI4, stronger effect = lower value 1 | locus YNL248C, strain rpa49, stronger effect = lower value 1 | locus YNL250W, strain rad50, stronger effect = lower value 0.99 | locus YNL271C, strain bni1, stronger effect = lower value 0.987 | locus YNL298W, strain CLA4, stronger effect = lower value 0.992 | locus YNL307C, strain MCK1, stronger effect = lower value 0.995 | locus YNL322C, strain KRE1 (second series), stronger effect = lower value 0.953 | locus YNL322C, strain KRE1, stronger effect = lower value 0.99 | locus YNR049C, strain mso1, stronger effect = lower value 0.972 | locus YNR052C, strain pop2, stronger effect = lower value 0.991 | locus YOL012C, strain htz1 0.858 | locus YOL147C, strain pex11, stronger effect = lower value 0.988 | locus YOR001W, strain rrp6, stronger effect = lower value 1 | locus YOR061W, strain CKA2, stronger effect = lower value 0.966 | locus YOR069W, strain VPS5, stronger effect = lower value 0.997 | locus YOR070C, strain gyp1, stronger effect = lower value 0.985 | locus YOR080W, strain dia2, stronger effect = lower value 0.965 | locus YOR083W, strain WHI5, stronger effect = lower value 0.977 | locus YOR106W, strain vam3, stronger effect = lower value 0.992 | locus YOR136W, strain idh2, stronger effect = lower value 0.99 | locus YOR144C, strain elg1, stronger effect = lower value 0.988 | locus YOR184W, strain ser1, stronger effect = lower value 0.974 | locus YOR265W, strain rbl2, stronger effect = lower value 0.985 | locus YOR270C, strain vph1, stronger effect = lower value 0.977 | locus YOR290C, strain snf2, stronger effect = lower value 0.92 | locus YOR316C, strain cot1, stronger effect = lower value 0.984 | locus YPL051W, strain arl3, stronger effect = lower value 1 | locus YPL055C, strain LGE1, stronger effect = lower value 0.984 | locus YPL078C, strain atp4, stronger effect = lower value 0.982 | locus YPL106C, strain sse1, stronger effect = lower value 0.966 | locus YPL240C, strain hsp82, stronger effect = lower value 1 | locus YPR119W, strain clb2, stronger effect = lower value 0.973 | locus YPR141C, strain kar3, stronger effect = lower value 0.985 | locus YPR163C, strain tif3, stronger effect = lower value 0.997 | locus YPR167C, strain met16, stronger effect = lower value 0.997 | strain wtn01, stronger effect = lower value 0.981
